Consider 5 molecules from PubChem BioAssay (EPA / NIEHS).

Experiment [1] can be described thus: BSK_CASM3C_SRB: Viability Assessment in the BioMAP Diversity Plus: CASM3C Assay (AID 2283050).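 Further: cells exposed to compound for 24 h.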 To be noted: primary human coronary artery smooth muscle cells.
Read-out in experiment [2]: Thrombomodulin, THBD (gene 7056)
Briefly: BSK_CASM3C_Thrombomodulin: BioMAP Diversity Plus: CASM3C Assay for Thrombomodulin Biomarker Activity (AID 2283051).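 Further: thrombomodulin protein level measured by ELISA 24 h after dosing.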 To be noted: primary human coronary artery smooth muscle cells; actives raise or lower the signal.

Read-out in experiment [3]: Tissue Factor, F3 (gene 2152)
Description: BSK_CASM3C_TissueFactor: BioMAP Diversity Plus: CASM3C Assay for Tissue Factor Biomarker Activity (AID 2283052).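 Further: cell surface tissue factor protein level read by ELISA.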 To be noted: primary human coronary artery smooth muscle cells; actives raise or lower the signal.

Read-out in experiment [4]: Interferon-gamma inducible Protein 10 (IP10), CXCL10 (gene 3627)
Description: BSK_hDFCGF_IP10: BioMAP Diversity Plus: hDFCGF Assay for Interferon-gamma inducible Protein 10 (IP10) Biomarker Activity (AID 2283053). The following applies: primary human foreskin fibroblasts; actives raise or lower the signal. In short, it runs like this: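 Primary foreskin fibroblasts, human; 24 h compound exposure; IP-10 by ELISA; bidirectional fit vs DMSO.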

Read-out in experiment [5]: Urokinase-type plasminogen activator receptor (uPAR), PLAUR (gene 5329)
Description: BSK_CASM3C_uPAR: BioMAP Diversity Plus: CASM3C Assay for Urokinase-type plasminogen activator receptor (uPAR) Biomarker Activity (AID 2283054).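 Further: cell-surface uPAR protein level quantified by ELISA.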 The following applies: primary human coronary artery smooth muscle cells; actives raise or lower the signal.

Read-out in experiment [6]: Vascular cell adhesion molecule 1 (VCAM1), VCAM1 (gene 7412)
Description: BSK_CASM3C_VCAM1: BioMAP Diversity Plus: CASM3C Assay for Vascular cell adhesion molecule 1 (VCAM1) Biomarker Activity (AID 2283055).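 Further: VCAM-1 protein level quantified by ELISA on the cells.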 To be noted: primary human coronary artery smooth muscle cells; actives raise or lower the signal.

Read-out in experiment [7]: Collagen III, COL3A1 (gene 1281)
Description: BSK_hDFCGF_CollagenIII: BioMAP Diversity Plus: hDFCGF Assay for Collagen III Biomarker Activity (AID 2283056). The following applies: primary human foreskin fibroblasts; actives raise or lower the signal. In short, it runs like this: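 Cells: human foreskin fibroblasts, primary. Dosing followed by 24 h incubation, then ELISA for collagen III. Both increases and decreases scored relative to DMSO.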

Read-out in experiment [8]: Epidermal growth factor receptor (EGFR), EGFR (gene 1956)
Description: BSK_hDFCGF_EGFR: BioMAP Diversity Plus: hDFCGF Assay for Epidermal growth factor receptor (EGFR) Biomarker Activity (AID 2283057). To be noted: primary human foreskin fibroblasts; actives raise or lower the signal. The essentials: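 hDFCGF system, primary human foreskin fibroblasts; compound 24 h; EGFR measured by ELISA; DMSO = negative control/baseline; bidirectional fitting.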

Read-out in experiment [9]: Interleukin-8 (IL8), CXCL8 (gene 3576)
Description: BSK_hDFCGF_IL8: BioMAP Diversity Plus: hDFCGF Assay for Interleukin-8 (IL8) Biomarker Activity (AID 2283058). The following applies: primary human foreskin fibroblasts; actives raise or lower the signal. The essentials:
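IL-8 levels from compound-treated primary human fibroblasts were read by ELISA at 24 h, with DMSO serving as baseline for bidirectional fitting.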

The nature of experiment [10]: BSK_hDFCGF_Proliferation: Cell Proliferation Assessment in the BioMAP Diversity Plus: hDFCGF Assay (AID 2283059).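 Further: curves fitted for both rise and fall of signal versus DMSO baseline.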 The following applies: primary human foreskin fibroblasts. The essentials:
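Steps: dose primary human dermal fibroblasts (foreskin); […] fix in 10% TCA; stain with 0.1% SRB; read 560 nm; fit gain or loss of signal against DMSO.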

Read-out in experiment [11]: Macrophage colony-stimulating factor (MCSF), CSF1 (gene 1435)
Briefly: BSK_hDFCGF_MCSF: BioMAP Diversity Plus: hDFCGF Assay for Macrophage colony-stimulating factor (MCSF) Biomarker Activity (AID 2283060). To be noted: primary human foreskin fibroblasts; actives raise or lower the signal. The essentials:
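M-CSF levels, determined by ELISA, are taken at 24 h after dosing human skin fibroblasts. Responses in either direction are fitted with DMSO serving as the baseline.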

Experiment [12] can be described thus: BSK_hDFCGF_SRB: Viability Assessment in the BioMAP Diversity Plus: hDFCGF Assay (AID 2283061).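 Further: cells exposed to compound for 24 h before the read.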 The following applies: primary human foreskin fibroblasts. The essentials: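 Cells were dosed with test chemical, cultured 24 h, fixed with 10% TCA, then stained with 0.1% SRB and read at 560 nm. The fibroblasts were human foreskin primary cells, and DMSO served as baseline.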

Read-out in experiment [13]: TIMP metallopeptidase inhibitor 1 (TIMP1), TIMP1 (gene 7076)
Briefly: BSK_hDFCGF_TIMP1: BioMAP Diversity Plus: hDFCGF Assay for TIMP metallopeptidase inhibitor 1 (TIMP1) Biomarker Activity (AID 2283062). To be noted: primary human foreskin fibroblasts; actives raise or lower the signal. The essentials: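 Fibroblasts from human foreskin are treated with test chemical and harvested at 24 h. TIMP-1 is quantified by ELISA, and gain or loss of signal is scored against DMSO.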

Read-out in experiment [14]: Monokine induced gamma interferon (MIG), CXCL9 (gene 4283)
Briefly: BSK_hDFCGF_MIG: BioMAP Diversity Plus: hDFCGF Assay for Monokine induced gamma interferon (MIG) Biomarker Activity (AID 2283063). The following applies: primary human foreskin fibroblasts; actives raise or lower the signal. The essentials: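 MIG signal, determined by ELISA, reflects 24 h chemical exposure of human skin primary fibroblasts. DMSO serves as negative control and baseline.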

Read-out in experiment [15]: Matrix Metallopeptidase 1 (MMP1), MMP1 (gene 4312)
Description: BSK_hDFCGF_MMP1: BioMAP Diversity Plus: hDFCGF Assay for Matrix Metallopeptidase 1 (MMP1) Biomarker Activity (AID 2283064). To be noted: primary human foreskin fibroblasts; actives raise or lower the signal. The essentials: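 Primary human foreskin fibroblasts exposed to chemicals for 24 h; MMP1 measured by ELISA. Cytotoxicity tracked by SRB staining in parallel cultures; bidirectional fit relative to DMSO.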

Read-out in experiment [16]: Vascular cell adhesion molecule 1 (VCAM1), VCAM1 (gene 7412)
Briefly: BSK_hDFCGF_VCAM1: BioMAP Diversity Plus: hDFCGF Assay for Vascular cell adhesion molecule 1 (VCAM1) Biomarker Activity (AID 2283065).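 On AC50: VCAM-1 protein level quantified by ELISA after 24 h chemical exposure.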 The following applies: primary human foreskin fibroblasts; actives raise or lower the signal. The essentials: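 Cells are dosed, cultured for 24 h, then VCAM-1 is quantified by ELISA; signal increases and decreases are both fitted relative to DMSO.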

Read-out in experiment [17]: Interferon-gamma inducible Protein 10 (IP10), CXCL10 (gene 3627)
Description: BSK_KF3CT_IP10: BioMAP Diversity Plus: KF3CT Assay for Interferon-gamma inducible Protein 10 (IP10) Biomarker Activity (AID 2283068). The following applies: primary human keratinocytes with fibroblasts; actives raise or lower the signal. In short, it runs like this:
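KF3CT co-culture (keratinocytes + foreskin fibroblasts), 24 h compound, IP-10 by ELISA; bidirectional fit vs DMSO baseline.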

The nature of experiment [18]: BSK_KF3CT_SRB: Viability Assessment in the BioMAP Diversity Plus: KF3CT Assay (AID 2283069).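 Further: total protein by sulforhodamine B staining as a cytotoxicity measure; fitted for both signal gain and loss against DMSO baseline.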 The following applies: primary human keratinocytes with fibroblasts. The essentials: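 Human keratinocyte and foreskin fibroblast co-culture exposed to chemical for 24 h. Total protein measured in parallel cultures by 0.1% sulforhodamine B staining after 10% TCA fixation, read at 560 nm; bidirectional fit relative to DMSO.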

Read-out in experiment [19]: Plasminogen activator inhibitor-1 (PAI1), SERPINE1 (gene 5054)
Briefly: BSK_hDFCGF_PAI1: BioMAP Diversity Plus: hDFCGF Assay for Plasminogen activator inhibitor-1 (PAI1) Biomarker Activity (AID 2283066). The following applies: primary human foreskin fibroblasts; actives raise or lower the signal. In short, it runs like this: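 Primary dermal fibroblasts (human foreskin), hDFCGF system; compound 24 h; PAI-1 by ELISA; bidirectional fit vs DMSO control.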

Read-out in experiment [20]: Intercellular Adhesion Molecule 1 (ICAM1), ICAM1 (gene 3383)
Briefly: BSK_KF3CT_ICAM1: BioMAP Diversity Plus: KF3CT Assay for Intercellular Adhesion Molecule 1 (ICAM1) Biomarker Activity (AID 2283067). To be noted: primary human keratinocytes with fibroblasts; actives raise or lower the signal. In short, it runs like this:
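Dose the keratinocyte/fibroblast co-culture, wait 24 h, measure ICAM-1 by ELISA, then fit increases or decreases against DMSO. Cytotoxicity is checked in parallel cultures by SRB total-protein staining.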

The structures appear in SMILES notation. “And” between values parts separate entries of the source, which are not always exact repeats. Equal entries are not always repeated. A structure can be active in one record and inactive in another. The source made the active and inactive calls. How the source made its calls: active means hit-call score of the fitted dose curve at least 0.9, where 1 is the maximum; inactive means score below 0.9.

Usually AC50 stands for the concentration at which the activity in the assay is half-maximal.

For `Cc1[nH]c(=O)n(C(C)(C)C)c(=O)c1Cl`, the outcome in experiment [1], in experiment [2], in [3], in [4], in experiment [5] and in experiment [6] was inactive. Moreover, the outcome in experiment [7], in [8], in experiment [9], in [10], in experiment [11] and in [12] was inactive. The outcome in [13], in experiment [14], in [15], in experiment [16], in [17] and in experiment [18] was inactive.
Turning to `Oc1ccc(Cl)cc1Cc1ccccc1`, the half-maximal activity concentration (AC50) was 32.4 µM (active) [middle of 7 runs] in experiment [1]; 31.3 µM (active) [middle of 4 runs] in [3]; 33.9 µM (active) [middle of 6 runs] in experiment [5]; 33.2 µM (active) [middle of 7 runs] in experiment [6]; 12.4 µM (active) [middle of 4 runs] in experiment [8]; 31.3 µM (active) [middle of 7 runs] in experiment [9]. Besides, the concentration at half-maximal activity (AC50) in experiment [10] was 7.84 µM (active) [middle of 7 runs]; in experiment [11] it was 14.7 µM (active) [middle of 7 runs]; in [16] it was 14.5 µM (active) [middle of 7 runs]. Also, the outcome in experiment [2], in experiment [3], in experiment [5] and in experiment [8] was inactive.
Consider `O=S(=O)(O)C(F)(F)C(F)(F)C(F)(F)C(F)(F)C(F)(F)C(F)(F)C(F)(F)C(F)(F)F`, for which the outcome in experiment [1], in experiment [2], in experiment [3], in [5], in experiment [6] and in experiment [7] was inactive. For the same molecule, the result in experiment [8], in experiment [9], in experiment [10], in experiment [11], in [12] and in [13] was inactive. Moreover, the outcome in experiment [14], in [15], in experiment [16], in experiment [19], in experiment [17] and in experiment [18] was inactive. For the same molecule, the AC50 in [6] is 13 µM (active) and 30 µM (active); in [7], 35.1 µM (active) and 30.8 µM (active); in [8], 3.97 µM (active); in experiment [11], 48.1 µM (active) and 48.4 µM (active); in experiment [12], 20 µM (active); in experiment [13] it was 0.485 µM (active). Besides, the AC50 is 30 µM (active) and 50.4 µM (active) in experiment [14]; 20 µM (active) and 29.6 µM (active) and 30 µM (active) in experiment [16]; 20 µM (active) and 48.5 µM (active) in experiment [19]; 23.1 µM (active) [middle of 5 runs] in experiment [17]; 39.2 µM (active) and 29.9 µM (active) in experiment [18].
As to `CCC(C)(C)C(=O)OC1=C(c2ccc(Cl)cc2Cl)C(=O)OC12CCCCC2`, the half-maximal activity concentration (AC50) was 28.7 µM (active) in experiment [1]; 10.5 µM (active) in experiment [2]; 10.3 µM (active) in [4]; 5.74 µM (active) in experiment [7]; 5.45 µM (active) in experiment [8]; 11 µM (active) in experiment [9]. Besides, the AC50 in experiment [10] is 4.67 µM (active); in experiment [11], 5.55 µM (active); in experiment [12], 11.4 µM (active); in experiment [13] it was 5.42 µM (active); in experiment [14] it was 9.84 µM (active); in experiment [15] it was 7.8 µM (active). The AC50 in experiment [16] is 9.68 µM (active); in experiment [20], 29.5 µM (active); in experiment [17], 29.9 µM (active); in experiment [18] it was 31.9 µM (active). Besides, the result in experiment [3], in [5] and in [6] was inactive.
Consider `COP(=O)(OC)OC=C(Cl)Cl`, for which the outcome in [1], in [2], in experiment [3], in [4], in experiment [5] and in experiment [6] was inactive. Besides, the outcome in experiment [7], in experiment [8], in experiment [10], in experiment [11], in experiment [12] and in [13] was inactive. Moreover, the outcome in experiment [14], in experiment [15], in [16], in experiment [17] and in experiment [18] was inactive.
